Data as given in the supplement of paper PMC10849652.
About 7,900 targets were measured; listed, in parts, are those with a hit and a random draw of the rest. About 0.6% of all pairs of compound and target were hits.

Columns and labels:
Assay in all cases: log2 fold change, soluble protein after heating vs DMSO (PISA); higher = thermal stabilisation; K562 cells, 10 uM, 30 min; active = over 0.2 and 3.5 SD of the protein, either way, in both replicates (recomputed)
[1] = compound: C1=CC=C(C=C1)[C@H](COC2=CC3=C(C=C2)NC(=O)N3)NC(=O)C4=CC=CN(C4=O)CC5=CC(=C(C=C5)F)F
Outline: (§1)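 K562 cells at 2×10^6 cells/mL were treated with 10 μM compound for 30 min. Aliquots were heated for 3 min across 48°C-58°C, pooled, and extracted in PBS with 0.5% NP-40 at 4°C; soluble protein was the supernatant after 21,000xg for 90 min. Soluble protein was quantified by TMTpro 16plex LC-MS/MS with channel sums equalised, and reported as log2 fold change in thermal stability against DMSO controls, with values from duplicates.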

[2] = compound: CC1=C(SC2=C1C(=N[C@H](C3=NN=C(N32)C)CC(=O)N)C4=CC=C(C=C4)Cl)C
Outline: as §1

[3] = compound: CC1=C2C(=CC=C1)N=C(N(C2=O)C3=CC=CC=C3C)CN4C=NC5=C(N=CN=C54)N
Outline: as §1

[4] = compound: Cc1sc2c(c1C)C(c1ccc(Cl)cc1)=N[C@@H](CC(=O)OC(C)(C)C)c1nnc(C)n1-2
Outline: as §1

[5] = compound: c1ccc([C@@H]2C[C@H]2NC2CCNCC2)cc1
Outline: as §1

Measured: log2 fold change

SH3GL1 (UniProt Q99961)
inactive: [1] -0.073 | [2] 0 | [3] 0.118 | [4] 0.002 | [5] -0.049

RNF187 (UniProt Q5TA31)
inactive: [1] -0.047 | [2] 0.07 | [3] -0.033 | [4] -0.083 | [5] -0.033

RBM12 (UniProt Q9NTZ6)
inactive: [1] -0.039 | [2] 0.023 | [3] 0.077 | [4] -0.064 | [5] -0.006

SCG3 (UniProt Q8WXD2)
inactive: [1] 0.131 | [2] 0.034 | [3] 0.09 | [4] 0 | [5] 0.051

RPS9 (UniProt P46781)
inactive: [1] 0.073 | [2] -0.19 | [3] -0.24 | [4] 0.134 | [5] 0

SDHC (UniProt Q99643)
inactive: [1] -0.052 | [2] 0.004 | [3] -0.056 | [4] -0.018 | [5] 0.163

RBM22 (UniProt Q9NW64)
UniProt Q9NW64, sequence (Q9NW64 whole entry, looked up): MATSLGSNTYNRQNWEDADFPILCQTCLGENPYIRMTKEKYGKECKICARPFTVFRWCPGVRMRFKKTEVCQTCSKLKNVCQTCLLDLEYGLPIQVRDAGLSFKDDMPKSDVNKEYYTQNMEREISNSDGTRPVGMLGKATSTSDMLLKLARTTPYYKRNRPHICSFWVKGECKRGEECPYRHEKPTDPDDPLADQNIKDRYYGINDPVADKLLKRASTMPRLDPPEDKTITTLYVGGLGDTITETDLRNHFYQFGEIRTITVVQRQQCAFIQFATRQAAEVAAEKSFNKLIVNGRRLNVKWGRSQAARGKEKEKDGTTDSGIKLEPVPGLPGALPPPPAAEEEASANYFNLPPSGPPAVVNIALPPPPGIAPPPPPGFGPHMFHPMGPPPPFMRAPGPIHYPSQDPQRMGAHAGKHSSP
inactive: [1] 0.033 | [2] -0.022 | [3] -0.013 | [4] 0.027 | [5] 0.049

RAD50, A0A494C0Y7
inactive: [1] -0.1 | [2] -0.003 | [3] 0.194 | [4] 0.104 | [5] 0.118

RIOK2 (UniProt Q9BVS4)
inactive: [1] 0.034 | [2] -0.038 | [3] -0.119 | [4] 0.116 | [5] -0.009

SEH1L isoform 1 (UniProt Q96EE3)
inactive: [1] -0.003 | [2] 0.06 | [3] -0.003 | [4] -0.014 | [5] 0.017

RPP14 (UniProt O95059)
UniProt O95059, sequence (O95059 whole entry, looked up): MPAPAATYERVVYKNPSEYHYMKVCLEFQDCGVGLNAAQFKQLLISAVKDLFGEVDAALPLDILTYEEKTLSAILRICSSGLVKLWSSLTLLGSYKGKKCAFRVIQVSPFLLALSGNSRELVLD
inactive: [1] 0.044 | [2] -0.023 | [3] -0.028 | [4] 0.002 | [5] -0.009

RABGAP1L isoform 3 (UniProt Q5R372)
inactive: [1] 0.007 | [2] 0.024 | [3] 0.033 | [4] -0.015 | [5] -0.005

SLC1A3 (UniProt P43003)
inactive: [1] -0.031 | [2] 0.003 | [3] -0.016 | [4] 0.17 | [5] 0.039

RNASET2 (UniProt O00584)
UniProt O00584, sequence (O00584 whole entry, looked up): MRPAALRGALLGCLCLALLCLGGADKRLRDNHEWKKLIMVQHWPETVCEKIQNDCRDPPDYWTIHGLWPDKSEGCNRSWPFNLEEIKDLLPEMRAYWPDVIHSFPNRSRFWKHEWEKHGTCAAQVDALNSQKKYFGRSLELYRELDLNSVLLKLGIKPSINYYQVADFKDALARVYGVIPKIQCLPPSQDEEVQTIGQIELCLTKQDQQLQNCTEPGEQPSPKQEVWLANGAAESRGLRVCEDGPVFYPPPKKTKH
inactive: [1] 0.037 | [2] -0.038 | [3] 0.063 | [4] -0.013 | [5] 0.012

RHOA (UniProt P61586)
UniProt P61586, sequence (P61586 whole entry, looked up): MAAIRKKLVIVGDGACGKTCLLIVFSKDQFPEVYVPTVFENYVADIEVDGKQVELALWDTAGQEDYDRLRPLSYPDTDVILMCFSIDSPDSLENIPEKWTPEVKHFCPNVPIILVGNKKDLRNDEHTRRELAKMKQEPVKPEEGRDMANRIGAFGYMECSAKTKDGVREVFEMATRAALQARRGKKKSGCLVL
inactive: [1] 0.01 | [2] -0.058 | [3] -0.095 | [4] -0.041 | [5] 0.021

RAB3IL1 (UniProt Q8TBN0)
UniProt Q8TBN0, sequence (Q8TBN0 whole entry, looked up): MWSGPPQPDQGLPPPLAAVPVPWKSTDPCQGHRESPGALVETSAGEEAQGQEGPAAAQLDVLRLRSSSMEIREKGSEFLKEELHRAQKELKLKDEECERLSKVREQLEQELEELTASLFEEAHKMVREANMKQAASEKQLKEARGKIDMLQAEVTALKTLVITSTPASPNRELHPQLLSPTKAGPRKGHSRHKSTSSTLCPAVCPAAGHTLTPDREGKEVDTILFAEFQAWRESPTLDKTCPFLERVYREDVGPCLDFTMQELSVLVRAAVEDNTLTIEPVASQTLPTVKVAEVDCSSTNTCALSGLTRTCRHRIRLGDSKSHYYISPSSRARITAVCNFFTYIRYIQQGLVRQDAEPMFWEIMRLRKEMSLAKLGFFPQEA
inactive: [1] 0.018 | [2] -0.013 | [3] 0.078 | [4] -0.03 | [5] -0.076

RPA3 (UniProt P35244)
inactive: [1] 0.008 | [2] 0.09 | [3] -0.055 | [4] -0.146 | [5] -0.03

RIPK1 (UniProt Q13546)
inactive: [1] -0.058 | [2] -0.134 | [3] 0.033 | [4] -0.048 | [5] -0.049

RPS3 (UniProt P23396)
inactive: [1] 0.055 | [2] -0.118 | [3] -0.127 | [4] 0.083 | [5] 0.015

RPA1 (UniProt P27694)
UniProt P27694, sequence (P27694 whole entry, looked up): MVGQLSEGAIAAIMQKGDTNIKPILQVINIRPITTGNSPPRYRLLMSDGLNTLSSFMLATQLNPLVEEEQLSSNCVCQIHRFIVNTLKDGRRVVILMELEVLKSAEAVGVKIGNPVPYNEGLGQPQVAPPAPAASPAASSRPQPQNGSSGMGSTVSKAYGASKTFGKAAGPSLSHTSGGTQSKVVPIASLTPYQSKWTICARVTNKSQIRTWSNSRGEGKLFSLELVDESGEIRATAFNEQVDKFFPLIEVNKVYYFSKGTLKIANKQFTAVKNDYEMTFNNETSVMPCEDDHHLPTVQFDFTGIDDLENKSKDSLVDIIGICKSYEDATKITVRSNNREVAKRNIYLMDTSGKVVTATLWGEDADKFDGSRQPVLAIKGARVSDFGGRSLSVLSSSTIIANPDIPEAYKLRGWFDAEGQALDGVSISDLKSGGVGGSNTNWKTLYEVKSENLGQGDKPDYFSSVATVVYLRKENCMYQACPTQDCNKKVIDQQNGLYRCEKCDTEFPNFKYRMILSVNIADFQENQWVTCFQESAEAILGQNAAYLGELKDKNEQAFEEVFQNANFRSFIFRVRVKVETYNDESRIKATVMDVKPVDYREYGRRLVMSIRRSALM
inactive: [1] -0.032 | [2] 0.025 | [3] 0.087 | [4] -0.047 | [5] 0.011

SDCBP (UniProt O00560)
UniProt O00560, sequence (O00560 whole entry, looked up): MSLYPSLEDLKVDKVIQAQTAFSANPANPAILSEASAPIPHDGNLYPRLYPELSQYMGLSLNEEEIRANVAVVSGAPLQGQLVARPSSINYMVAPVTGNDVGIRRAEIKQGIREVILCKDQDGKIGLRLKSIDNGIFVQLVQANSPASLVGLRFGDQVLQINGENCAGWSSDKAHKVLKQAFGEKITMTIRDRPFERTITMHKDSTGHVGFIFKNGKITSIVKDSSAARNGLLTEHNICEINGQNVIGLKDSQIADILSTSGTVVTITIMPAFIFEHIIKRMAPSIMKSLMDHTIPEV
inactive: [1] 0.029 | [2] -0.031 | [3] -0.067 | [4] 0.04 | [5] -0.102

SFXN5 (UniProt Q8TD22)
inactive: [1] -0.079 | [2] 0.024 | [3] -0.11 | [4] 0.007 | [5] -0.061

RSRC1 (UniProt Q96IZ7)
UniProt Q96IZ7, sequence (Q96IZ7 whole entry, looked up): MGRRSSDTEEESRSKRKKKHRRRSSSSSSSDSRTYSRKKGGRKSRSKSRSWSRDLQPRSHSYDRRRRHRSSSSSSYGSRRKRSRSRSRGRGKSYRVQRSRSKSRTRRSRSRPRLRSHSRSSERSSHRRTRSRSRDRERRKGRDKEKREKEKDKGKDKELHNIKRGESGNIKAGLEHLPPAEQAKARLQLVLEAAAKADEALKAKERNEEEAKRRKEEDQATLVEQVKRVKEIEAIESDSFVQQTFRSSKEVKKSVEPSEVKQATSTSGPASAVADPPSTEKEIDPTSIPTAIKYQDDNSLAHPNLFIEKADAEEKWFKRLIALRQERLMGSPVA
inactive: [1] -0.002 | [2] -0.019 | [3] 0.079 | [4] -0.019 | [5] -0.03

SEC16A isoform 5 (UniProt O15027)
UniProt O15027, sequence (O15027 whole entry, looked up): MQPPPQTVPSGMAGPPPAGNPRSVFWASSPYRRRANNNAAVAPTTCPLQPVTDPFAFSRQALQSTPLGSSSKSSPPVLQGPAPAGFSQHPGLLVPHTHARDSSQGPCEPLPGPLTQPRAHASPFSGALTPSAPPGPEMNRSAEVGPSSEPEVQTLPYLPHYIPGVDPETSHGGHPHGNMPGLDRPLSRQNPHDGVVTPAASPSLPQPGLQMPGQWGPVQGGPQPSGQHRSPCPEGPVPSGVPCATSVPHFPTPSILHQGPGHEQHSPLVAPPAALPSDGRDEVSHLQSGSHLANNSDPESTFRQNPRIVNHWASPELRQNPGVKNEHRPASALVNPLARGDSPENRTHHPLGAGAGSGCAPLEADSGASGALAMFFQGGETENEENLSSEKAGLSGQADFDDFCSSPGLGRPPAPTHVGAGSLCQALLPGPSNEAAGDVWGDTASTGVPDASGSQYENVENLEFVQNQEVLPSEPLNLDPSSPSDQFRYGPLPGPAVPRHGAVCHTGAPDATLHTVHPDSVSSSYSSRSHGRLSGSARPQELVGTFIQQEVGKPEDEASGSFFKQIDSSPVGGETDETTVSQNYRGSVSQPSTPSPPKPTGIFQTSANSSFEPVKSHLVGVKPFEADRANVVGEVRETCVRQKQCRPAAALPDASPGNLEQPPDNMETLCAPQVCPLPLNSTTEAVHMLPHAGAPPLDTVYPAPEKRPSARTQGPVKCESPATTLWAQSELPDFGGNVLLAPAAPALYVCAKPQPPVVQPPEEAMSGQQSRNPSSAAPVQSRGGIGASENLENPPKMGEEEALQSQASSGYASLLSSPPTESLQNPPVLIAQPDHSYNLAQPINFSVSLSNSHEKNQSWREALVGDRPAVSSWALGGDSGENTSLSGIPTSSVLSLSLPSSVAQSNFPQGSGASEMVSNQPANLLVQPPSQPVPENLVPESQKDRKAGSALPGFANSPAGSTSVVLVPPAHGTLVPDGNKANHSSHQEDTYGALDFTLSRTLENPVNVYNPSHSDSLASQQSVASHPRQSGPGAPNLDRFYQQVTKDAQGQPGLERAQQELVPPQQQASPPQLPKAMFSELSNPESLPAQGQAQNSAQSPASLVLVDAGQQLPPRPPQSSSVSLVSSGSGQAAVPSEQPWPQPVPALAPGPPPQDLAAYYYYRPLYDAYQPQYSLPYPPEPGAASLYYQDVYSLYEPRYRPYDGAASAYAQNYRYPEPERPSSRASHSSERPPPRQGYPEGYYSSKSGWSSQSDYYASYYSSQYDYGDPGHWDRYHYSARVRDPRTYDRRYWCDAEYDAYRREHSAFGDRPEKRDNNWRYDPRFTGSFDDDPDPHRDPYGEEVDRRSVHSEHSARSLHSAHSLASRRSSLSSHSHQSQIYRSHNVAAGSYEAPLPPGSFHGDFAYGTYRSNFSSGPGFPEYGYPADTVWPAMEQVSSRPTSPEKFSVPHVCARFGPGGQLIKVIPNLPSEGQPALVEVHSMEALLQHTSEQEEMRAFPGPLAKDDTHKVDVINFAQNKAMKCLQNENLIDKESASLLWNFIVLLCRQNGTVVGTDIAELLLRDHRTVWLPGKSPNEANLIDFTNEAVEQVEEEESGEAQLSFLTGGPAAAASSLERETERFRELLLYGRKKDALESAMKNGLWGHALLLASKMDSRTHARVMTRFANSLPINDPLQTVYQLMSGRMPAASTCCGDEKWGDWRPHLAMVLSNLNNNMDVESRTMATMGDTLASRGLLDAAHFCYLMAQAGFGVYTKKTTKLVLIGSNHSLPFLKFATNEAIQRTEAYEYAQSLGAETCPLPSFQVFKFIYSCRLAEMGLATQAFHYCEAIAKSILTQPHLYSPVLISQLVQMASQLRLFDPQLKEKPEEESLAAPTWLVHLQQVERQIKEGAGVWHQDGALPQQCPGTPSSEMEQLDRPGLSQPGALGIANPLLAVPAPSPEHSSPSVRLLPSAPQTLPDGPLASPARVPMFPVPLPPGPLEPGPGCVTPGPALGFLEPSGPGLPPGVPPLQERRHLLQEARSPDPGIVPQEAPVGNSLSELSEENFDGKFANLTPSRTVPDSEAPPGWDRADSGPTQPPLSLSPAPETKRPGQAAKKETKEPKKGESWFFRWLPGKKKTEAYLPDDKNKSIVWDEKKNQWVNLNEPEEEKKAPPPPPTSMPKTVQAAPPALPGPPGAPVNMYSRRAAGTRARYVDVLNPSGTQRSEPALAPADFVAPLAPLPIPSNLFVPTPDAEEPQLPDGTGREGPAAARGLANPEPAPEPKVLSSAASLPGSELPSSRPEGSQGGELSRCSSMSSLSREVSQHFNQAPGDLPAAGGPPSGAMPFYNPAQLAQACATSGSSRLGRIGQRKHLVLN
inactive: [1] 0.014 | [2] 0.012 | [3] 0.154 | [4] 0.011 | [5] -0.006
